# Screening results deposited in PubChem by several laboratories.
# TMEM16A inh – inhibitors of mouse TMEM16A calcium-activated chloride channel; 310,000 compounds, 1.2% hits; normalized B-score (activity score, 25-100; higher = stronger inhibition) at 10 µM; HEK293 TMEM16A/YFP iodide influx fluorescence, ionomycin;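 active = ratio plate-corrected score three or more library SD toward inhibition, starting fluorescence score within five deviations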;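 also: score derived from kinetic fluorescence span divided by baseline fluorescence per well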
# CRFR2-BP ag – agonists of human CRF-binding protein/CRF-R2 receptor complex. 350,000 compounds, 0.46% hits. HEK293 CRF-R2/CRF-BP, calcium dye fluorescence (FLIPR); percent of saturating CRF peptide response. AID 588473. activation, % at 13.2 µM;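 active = activation of at least 50%, plus an integration ratio under a set limit after plate pattern correction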;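 also: plate controls were neutral control wells without compound for no effect and CRF at EC100 for full effect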
# Cardiac RTF inh – cardiac RTF calcium desensitization; inhibition, % at 7.15 µM; IANBD-labeled cardiac RTF, Ca2+ fluorescence; 340,000 compounds, 0.12% hits; P19429+P45379;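 active = inhibition above the mean inhibition of all tested compounds plus 3 SD, cut at about 17% in these data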;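 also: assay run at fixed EC70 calcium of 1.6 mM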
# TMEM16A act – activators or potentiators of mouse TMEM16A chloride channel; HEK293 TMEM16A/YFP-H148Q/I152L, iodide quench fluorescence; stronger effect = lower value; Q8BHY3; AID 623877; B-score at 10 µM; 340,000 compounds, 0.3% hits;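 active = fluorescence-ratio B-score plate-corrected deviation score at least 3 library SD below zero, with starting fluorescence score within 5 deviations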;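 also: channel opened by trigger with iodide after compound preincubation; score built on the fluorescence ratio of max minus min over baseline; more negative score means more quench and so TMEM16A activation or potentiation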
# CRFBP-R2 block – antagonists of CRF-binding protein/CRF-R2 receptor complex; HEK293 CRF-R2/CRF-BP, CRF-induced calcium fluorescence; inhibition, % at 11.8 µM; 350,000 compounds, 0.59% hits; AID 588475;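 active = inhibition of the ligand-induced calcium signal above about 50% at the single tested concentration, limit read from the data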
# cardiac RTF act – increases calcium sensitivity of human cardiac regulated thin filaments; P19429+P45379; IANBD-labeled TnC RTF fluorescence at EC20 calcium; 0% EC20 calcium, 100% full calcium; AID 493008; activation, % at 7.2 µM; 340,000 compounds, 0.24% hits;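 active = activation above the mean over all tested compounds plus 3 SD, cut at about 30% in these data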;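 also: rise in fluorescence read as greater calcium sensitivity of cardiac thin filaments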
# TMEM16A reconf – TMEM16A (mouse) chloride channel inhibition, re-confirmation; 2,300 compounds, 39% hits; shares compounds with TMEM16A inh; HEK293 TMEM16A/YFP-H148Q, iodide quench fluorescence; ionomycin added to raise cell calcium; inhibition, % at 10 µM;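 active = mean duplicate percent inhibition, scaled so buffer wells are 0 and the reference blocker 100, over three buffer SD above buffer mean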
# TMEM16A Ca cntr – alters calcium mobilization in TMEM16A HEK293 cells, counter-screen. calcium response (% of ionomycin), % at 10 µM. AID 652231. TMEM16A/YFP HEK293, Fluo4 calcium mobilization. shares compounds with TMEM16A inh. 2,300 compounds, 2% hits;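 active = duplicate-averaged calcium signal over 20% of the ionomycin maximum, relative to buffer baseline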;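 also: each well's signal is peak minus trough fluorescence divided by its pre-addition baseline; 0% = buffer wells and 100% = ionomycin wells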
# Parental YFP cnt – parental YFP-HEK293 iodide quench counter-screen activity | 2,300 tested, under 10 active | YFP ratio F(max-min)/F0 at 10 µM | AID 652233 | shares compounds with TMEM16A inh | ionomycin;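 active = yellow fluorescent protein signal ratio exceeding the buffer control mean by over 5 SD of those controls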;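 also: ratio is mean of duplicate wells from kinetic YFP trace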
# ClC-1 rat inh – selectivity of TMEM16A inhibitors: inhibition of rat ClC-1 chloride channel | shares compounds with TMEM16A inh | AID 652236 | 2,300 tested, under 10 active | ratio percent, % at 10 µM | CHO ClC-1-YFP, iodide influx fluorescence quench; iodide control reads 0, buffer control 100;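 active = duplicate-mean ratio percent above the mean of iodide-only control wells, which defines zero, plus 5 of their SD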;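 also: higher percent means stronger block of ClC-1 iodide influx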
# Numbers without * were called inactive; i = inactive; · = not tested or not shown. Only some compounds are listed: those with a hit (about 2.4% of all), similar ones and a draw of the others.
SMILES,TMEM16A inh,CRFR2-BP ag,Cardiac RTF inh,TMEM16A act,CRFBP-R2 block,cardiac RTF act,TMEM16A reconf,TMEM16A Ca cntr,Parental YFP cnt,ClC-1 rat inh
Cc1ccc2sc(C)[n+](CCCS(=O)(=O)[O-])c2c1,i,-1.3,-8.6,i,11.2,1.3,·,·,·,·
COc1ccccc1N1CCN(c2ncnc3c2oc2ccccc23)CC1,100*,-0.5,-19.0,i,6.7,-3.5,i,i,-1.01,-8.0
COCc1cc(=O)n2[nH]cc(-c3ccccc3)c2n1,i,1.1,5.3,i,8.9,0.5,·,·,·,·
COc1ccccc1-c1nc(C#N)c(N2CCCCCC2)o1,i,-0.3,-1.4,i,13.9,-4.0,·,·,·,·
C=CCn1c(SC(C)C(=O)NCc2ccc3c(c2)OCO3)nc2scc(-c3ccccc3)c2c1=O (configuration not stated),100*,0.1,-0.8,i,18.5,-1.1,i,i,-1.16,-7.0
CC(C)c1ccc(NC(=O)CSc2n[nH]c(=O)n2Cc2ccco2)cc1,25*,-0.9,·,i,4.9,·,20.0%*,i,-1.02,-18.5
Cc1nc2ccc(F)cc2cc1C(=O)NC(C)C,100*,0.9,-5.3,i,-1.6,3.5,i,i,-1,-9.0
CCN1CCN(C(=O)C(C)Nc2cc(Cl)c(OC)cc2OC)CC1 (configuration not stated),i,-1.5,-0.3,i,-3.8,5.5,·,·,·,·
CC1(c2ccc(OC(F)F)cc2)NC(=O)N(CC(=O)Nc2ccc3[nH]c(=O)[nH]c3c2)C1=O (configuration not stated),i,1.8,-25.4,i,-10.9,-4.2,·,·,·,·
COc1cc(/C=C2\C(=N)N3N=C(S(C)(=O)=O)SC3=NC2=O)ccc1OCCOc1ccc(C)cc1,25*,8.2,-11.1,i,72.3*,-5.6,i,i,-1.05,-3.5
Cc1ccc(-c2csc(NC(=O)c3ccc(Br)cc3)c2C(=O)O)cc1,100*,-1.0,1.4,i,15.6,-0.2,28.5%*,i,-1.17,0.5
COc1ccc(CCCc2nnc(SCC(=O)Nc3cccc(C)c3)o2)cc1,25*,-1.0,-14.6,i,-30.2,0.1,18.0%*,i,-1,-13.5
Cc1cc(Nc2ccccc2)nc(NCc2ccccc2)n1,100*,-1.4,5.5,i,-97.5,-7.0,i,i,-1.12,-24.5
COc1cccc(NC(=O)CCCn2nc(C)c3c(C)n(-c4ccccc4)nc3c2=O)c1,i,0.6,-7.1,i,-4.7,-4.3,·,·,·,·
O=C(O)CCNS(=O)(=O)c1ccc2ccccc2c1,100*,6.6,-4.8,i,13.1,4.7,i,i,-0.94,-4.5
Cc1ccc(S(=O)(=O)N/N=C/c2cc(Br)ccc2O)cc1,100*,-1.2,-4.2,i,16.7,3.1,19.5%*,i,-0.887,-11.5
COc1ccc(C(=O)c2cnc3ccccc3c2-c2ccccc2)cc1,i,-1.0,-2.1,i,24.0,-3.0,·,·,·,·
COc1ccc(C2C3=C(CC(C)(C)CC3=O)Nc3n[nH]c(C)c32)cc1 (configuration not stated),100*,-0.5,1.5,i,7.0,-2.2,i,i,-1,-8.0
CCOC(=O)CSc1nnc(-c2ccccc2OC)o1,i,-0.8,2.9,i,-26.1,-1.0,·,·,·,·
CCC1(C)Cc2c(sc3nc(NC)n(C)c(=O)c23)CO1 (configuration not stated),25*,-1.5,5.6,i,28.2,0.3,i,i,-0.903,-9.5
O=C(Nc1ccc(C(=O)N2CCCC2)cc1)C1CCC1,·,-0.2,-10.3,·,-7.4,-8.1,·,·,·,·
CC(=O)c1c(C(C)=O)c(C)n(-c2ccc(N)c(C)c2)c1C,i,0.3,4.4,i,-1.1,5.8,·,·,·,·
COc1ccccc1/C=C/C=C(\C#N)C(=O)NC(C)c1ccccc1 (configuration not stated),i,1.1,-2.8,i,-1.2,4.2,·,·,·,·
CN(C)S(=O)(=O)c1cccc(NC(=O)CN2C(=O)NC(Cc3c[nH]c4ccccc34)C2=O)c1 (configuration not stated),i,16.5,·,i,-29.7,·,·,·,·,·
CCc1cc(C(=O)Cc2ccc(F)cc2)c(O)cc1O,100*,0.8,-7.4,i,1.6,-0.9,68.5%*,i,-0.821,-10.5
SMILES,TMEM16A inh,CRFR2-BP ag,Cardiac RTF inh,TMEM16A act,CRFBP-R2 block,cardiac RTF act,TMEM16A reconf,TMEM16A Ca cntr,Parental YFP cnt,ClC-1 rat inh
CCCCCCCC(=O)NNC(=O)c1ccc(F)cc1,i,0.2,-0.1,i,-16.2,4.6,·,·,·,·
CCCCCN1C=CC=C/C1=C\C=C(C#N)C#N,i,18.9,·,i,-21.7,·,·,·,·,·
Cc1oncc1-c1csc(-c2ccccc2)n1,100*,2.1,-0.1,i,-0.7,-2.8,i,i,-0.926,-12.5
COc1ccc(S(=O)(=O)Nc2cccc(NC(C)=O)c2)cc1,25*,0.0,-2.5,i,-16.6,-3.6,i,i,-0.839,-3.0
COc1ccc(/C=C(\C#N)C(=O)OCCNC(=O)c2ccncc2)cc1,i,-0.9,2.0,i,0.6,-0.7,·,·,·,·
NC(=S)n1[nH]c(-c2ccc([N+](=O)[O-])cc2)c(N=Nc2ccccc2[N+](=O)[O-])c1=O,·,7.2,-5.6,i,-75.4,0.2,·,·,·,·
CCn1c(CCNC(=O)c2ccc(Cl)cc2Cl)n[nH]c1=S,i,-0.7,1.1,i,24.8,4.9,·,·,·,·
